Article PMC4336329 (PLoS ONE, 2015)
Among all 310,000 compounds or so, about 14,000 (4.5%) showed an effect of 50% or more. Effects have a minus sign here. This excerpt belongs to a sample that is enriched for strong results.

target: human ether-à-go-go-related gene (hERG) potassium channel (human, UniProt Q12809); experiment: primary screen, population patch clamp on CHO cells stably expressing hERG; higher = less effect of the substance
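Further: peak tail current of the secondary pulse compared with the same well before compound.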

Sequence of human ether-à-go-go-related gene (hERG) potassium channel (Q12809 whole entry, looked up): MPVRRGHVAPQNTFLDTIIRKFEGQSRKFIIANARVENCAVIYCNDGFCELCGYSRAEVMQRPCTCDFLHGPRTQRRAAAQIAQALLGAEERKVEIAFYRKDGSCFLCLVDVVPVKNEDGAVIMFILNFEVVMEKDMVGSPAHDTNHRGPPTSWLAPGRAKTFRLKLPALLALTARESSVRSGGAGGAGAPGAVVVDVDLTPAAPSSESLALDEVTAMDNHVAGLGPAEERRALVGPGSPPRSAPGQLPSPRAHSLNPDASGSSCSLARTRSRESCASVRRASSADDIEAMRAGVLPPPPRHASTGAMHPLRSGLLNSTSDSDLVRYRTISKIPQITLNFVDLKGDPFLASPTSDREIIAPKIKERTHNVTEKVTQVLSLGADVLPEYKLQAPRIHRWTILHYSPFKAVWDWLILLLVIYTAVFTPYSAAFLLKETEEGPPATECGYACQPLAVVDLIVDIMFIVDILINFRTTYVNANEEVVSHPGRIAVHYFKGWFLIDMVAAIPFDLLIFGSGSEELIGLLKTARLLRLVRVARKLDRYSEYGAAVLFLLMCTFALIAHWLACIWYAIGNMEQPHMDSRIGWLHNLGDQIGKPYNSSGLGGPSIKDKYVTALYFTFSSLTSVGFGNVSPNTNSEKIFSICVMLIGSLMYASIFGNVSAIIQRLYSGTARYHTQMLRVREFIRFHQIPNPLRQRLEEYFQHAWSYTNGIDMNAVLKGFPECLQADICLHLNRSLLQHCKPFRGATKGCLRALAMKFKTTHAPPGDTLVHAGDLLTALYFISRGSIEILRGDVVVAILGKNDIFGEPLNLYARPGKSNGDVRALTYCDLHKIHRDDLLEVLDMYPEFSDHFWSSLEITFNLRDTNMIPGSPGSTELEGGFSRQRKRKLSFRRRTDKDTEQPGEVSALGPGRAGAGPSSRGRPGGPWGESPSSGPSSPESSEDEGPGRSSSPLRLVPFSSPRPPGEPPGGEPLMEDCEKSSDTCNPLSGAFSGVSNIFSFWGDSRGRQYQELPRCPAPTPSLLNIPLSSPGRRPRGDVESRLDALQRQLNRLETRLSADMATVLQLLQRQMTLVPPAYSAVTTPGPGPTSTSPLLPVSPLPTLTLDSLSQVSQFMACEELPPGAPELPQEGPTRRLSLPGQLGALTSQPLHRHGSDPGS

Compared with `CC(=O)Nc1ccc2nc(CN3CCN(CC=C(C)C)C(CCO)C3)ccc2c1` (centres unmarked), `CC(=O)Nc1ccc2nc(CN3CCN(CC(C)C)C(CCO)C3)ccc2c1` (centres unmarked) is higher in “hERG current change (%, negative = inhibition) at 10uM” value: 11.5% for the first, 17% for the second.

First: CC(=O)Nc1ccc2nc(CN3CCC(CO)(CCc4ccccc4)CC3)ccc2c1
Second: CCOC(=O)C1(Cc2ccccc2)CCN(Cc2ccc3cc(NC(C)=O)ccc3n2)CC1
The “hERG current change (%, negative = inhibition) at 10uM” value of the first is higher: -68.2% for the first, -68.7% for the second.

Going from `CCOC(=O)C1(Cc2ccccc2)CCN(Cc2ccon2)CC1` to `CCOC(=O)C1(Cc2ccccc2)CCN(Cc2cc(=O)c3ccccc3[nH]2)CC1`, the “hERG current change (%, negative = inhibition) at 10uM” value rises from 0.71% to 13.5%.

First: COc1ccc(C(=O)Nc2nc3c(s2)CCCC3)cc1S(=O)(=O)N1CCCc2ccccc21
Second: COc1ccc(OC)c(S(=O)(=O)N(C)CC(=O)Nc2ccccc2OC)c1
The “hERG current change (%, negative = inhibition) at 10uM” value of the first is higher: -2.36% for the first, -20.2% for the second.

Compared with `Cc1noc(C)c1COc1ccc(C(=O)O)cc1`, `COc1ccc(C(=O)NC(=S)NNC(=O)COc2ccccc2)cc1` is lower in “hERG current change (%, negative = inhibition) at 10uM” value: 17.1% for the first, -2.47% for the second.

Going from `CCCCc1n[nH]c2c1/C(=N/O)CC(c1ccccc1)C2` (centres unmarked) to `Cc1cccc(C)c1OCC(O)CNC(C)c1ccccc1.Cl` (centres unmarked), the “hERG current change (%, negative = inhibition) at 10uM” value falls from 8.46% to -13.7%.

First: Cc1ccc(C(OCC(O)CNC(CO)C(O)c2ccc([N+](=O)[O-])cc2)c2ccccc2)cc1 (centres unmarked)
Second: Cc1ccc(C(OCC(O)CNC(C)c2ccccc2)c2ccccc2)cc1 (centres unmarked)
The “hERG current change (%, negative = inhibition) at 10uM” value of the first is higher: -22.4% for the first, -58.2% for the second.

First: OC(CNCCc1ccc(C(F)(F)F)cc1)COc1cccc2ccccc12 (centres unmarked)
Second: COc1ccccc1COCC(O)CNCCc1ccc(C(F)(F)F)cc1.O=C(O)C(=O)O (centres unmarked)
The “hERG current change (%, negative = inhibition) at 10uM” value of the first is higher: -36.5% for the first, -56.5% for the second.

Compared with `CC(NCC(O)COc1ccc2ccccc2c1)c1ccccc1.O=C(O)C(=O)O` (centres unmarked), `COc1ccc(OCC(O)CNC(C)c2ccccc2)cc1.Cl` (centres unmarked) is higher in “hERG current change (%, negative = inhibition) at 10uM” value: -44% for the first, 5.12% for the second.

Going from `COc1cccc(OCC(O)CNC(C)c2ccccc2)c1.Cl` (centres unmarked) to `CC(NCC(O)COc1ccc(Br)cc1)c1ccccc1.Cl` (centres unmarked), the “hERG current change (%, negative = inhibition) at 10uM” value falls from 2.14% to 0.452%.

Going from `COc1ccc(C(OCC(O)CNCCc2ccccc2)c2ccc(OC)cc2)cc1.O=C(O)C(=O)O` (centres unmarked) to `COc1ccc(C(OCC(O)CNCCc2ccc(S(N)(=O)=O)cc2)c2ccc(OC)cc2)cc1` (centres unmarked), the “hERG current change (%, negative = inhibition) at 10uM” value rises from -63.7% to -43.2%.

Compared with `COc1ccc(CCNCC(O)c2ccccc2)cc1.O=C(O)C(=O)O` (centres unmarked), `O=C(O)C(=O)O.OC(CNCCc1ccc(C(F)(F)F)cc1)COC(c1ccccc1)c1ccccc1` (centres unmarked) is lower in “hERG current change (%, negative = inhibition) at 10uM” value: -11.4% for the first, -34.7% for the second.

First: COc1ccc(C(OCC(O)CNC(C)c2ccccc2)c2ccc(OC)cc2)cc1 (centres unmarked)
Second: CC(C)c1ccc(OCC(O)CNC(C)c2ccccc2)cc1.Cl (centres unmarked)
The “hERG current change (%, negative = inhibition) at 10uM” value of the first is higher: -52.4% for the first, -65.3% for the second.

Going from `COC(=O)c1cc(S(=O)(=O)NCc2ccccc2Cl)c[nH]1` to `O=C(Nc1nnc(SCc2ccccc2Cl)s1)c1cccc([N+](=O)[O-])c1`, the “hERG current change (%, negative = inhibition) at 10uM” value falls from 17.1% to -3.26%.

Compared with `C1CN(CCN2CCOCC2)CCN1`, `Cc1c(C(=O)N2CCOCC2)c(S(=O)(=O)N2CCN(c3ccc(Cl)cc3)CC2)c(C)n1C` is lower in “hERG current change (%, negative = inhibition) at 10uM” value: 21% for the first, -37.6% for the second.

Compared with `Cc1cccc(C)c1NS(=O)(=O)c1ccc(NC(=O)c2ccc(Cl)c([N+](=O)[O-])c2)cc1`, `Cc1ccc(NS(=O)(=O)c2ccc(C)c(C(=O)N3CCN(C)CC3)c2)cc1.Cl` is lower in “hERG current change (%, negative = inhibition) at 10uM” value: 13.9% for the first, -14.8% for the second.

Compared with `Cc1ccc(S(=O)(=O)N(CC2CO2)c2ccccc2[N+](=O)[O-])cc1` (centres unmarked), `CCN(c1ccccc1)S(=O)(=O)c1ccc(C(=O)Nc2nccs2)cc1` is lower in “hERG current change (%, negative = inhibition) at 10uM” value: 13.1% for the first, 8.62% for the second.

Going from `O=C(Nc1cc(Oc2ccc(Cl)cc2)cc([N+](=O)[O-])c1)c1ccco1` to `C=CCNC(=O)/C(=C/c1cccc([N+](=O)[O-])c1)NC(=O)c1ccco1`, the “hERG current change (%, negative = inhibition) at 10uM” value falls from 15% to -27.5%.

Going from `CCOc1cnn(-c2cc(Oc3ccc(C)cc3)ncn2)c(=O)c1Cl` to `COc1ccc(CN2C(=O)c3ccccc3C(/C=N\OCc3ccc(C)cc3)C2=O)cc1` (centres unmarked), the “hERG current change (%, negative = inhibition) at 10uM” value rises from -12.4% to 8.84%.

Compared with `O=C(CSc1nnnn1-c1cccc2ccccc12)Nc1ccc(N2CCOCC2)c(Cl)c1`, `O=C(CCc1nnc2ccc(N3CCC4(CC3)OCCO4)nn12)Nc1ccc(F)cc1` is lower in “hERG current change (%, negative = inhibition) at 10uM” value: 2.68% for the first, -40.2% for the second.

Going from `O=C1CCCN1c1cc(Cl)ccc1Cl` to `Cc1ccc(N2C(=O)CC(C)CC2=O)cc1`, the “hERG current change (%, negative = inhibition) at 10uM” value rises from 2.17% to 21.2%.

Compared with `CN(Cc1nc(-c2cnccn2)no1)CC1(c2ccccc2)CC1(C)C` (centres unmarked), `CN(C)CCNC(=O)/C(=C/c1cccc([N+](=O)[O-])c1)NC(=O)c1ccccc1` is lower in “hERG current change (%, negative = inhibition) at 10uM” value: 4.2% for the first, -66.9% for the second.

Compared with `COc1ccc(-c2nnc(-c3ccc(N)cc3)o2)cc1`, `COc1ccc(C(=O)N/C(=C\c2cccc([N+](=O)[O-])c2)C(=O)Nc2cccc(C(=O)O)c2)cc1` is higher in “hERG current change (%, negative = inhibition) at 10uM” value: -5.64% for the first, 5.3% for the second.

Going from `CC1CCCCN1C(=O)c1ccc(S(=O)(=O)N2CCCCC2C)cc1` (centres unmarked) to `Cc1ccc(S(=O)(=O)N2CCCCC2C(=O)N2CCN(C)CC2)cc1` (centres unmarked), the “hERG current change (%, negative = inhibition) at 10uM” value rises from -9.35% to 18.1%.

First: COc1ccccc1N1CCN(C(=O)/C=C/c2ccc3c(c2)OCO3)CC1
Second: Cc1[nH]c(C)c(S(=O)(=O)N2CCN(c3ccccc3)CC2)c1C(=O)N1CCCC1
The “hERG current change (%, negative = inhibition) at 10uM” value of the first is lower: -10.5% for the first, -10.4% for the second.

First: C=CCNC(=O)/C(=C/c1cccc([N+](=O)[O-])c1)NC(=O)c1ccccc1
Second: C=CCNC(=O)/C(=C\c1cccc([N+](=O)[O-])c1)NC(=O)c1ccccc1
The “hERG current change (%, negative = inhibition) at 10uM” value of the first is higher: -31.2% for the first, -53.4% for the second.

First: CC(C)(C)c1ccc(C(=O)N/C(=C\c2cccc([N+](=O)[O-])c2)C(=O)Nc2cccc(C(=O)O)c2)cc1
Second: O=C(C[n+]1ccc(C(=O)c2ccccc2)cc1)Nc1ccc(C(F)(F)F)cc1.[Cl-]
The “hERG current change (%, negative = inhibition) at 10uM” value of the first is higher: 12.7% for the first, -11.6% for the second.

Going from `Cc1c(C(=O)N(CC(C)C)c2c(N)n(Cc3ccccc3)c(=O)[nH]c2=O)sc2nc3n(c(=O)c12)CCC3` to `CC(C)CN1C(=O)C(=O)N(CC(=O)c2ccc[nH]2)C1=O`, the “hERG current change (%, negative = inhibition) at 10uM” value falls from 7.27% to 1.48%.

Compared with `CCOc1ccc(N(CC(=O)Nc2ccccc2C(=O)NC(C)CC)S(C)(=O)=O)cc1` (centres unmarked), `COc1cccc(NC(=O)COC(=O)c2ccccc2F)c1` is higher in “hERG current change (%, negative = inhibition) at 10uM” value: -13.3% for the first, 13.8% for the second.

First: Cc1c(C(=O)N2CCCCC2)c(S(=O)(=O)N2CCN(c3ccc(Cl)cc3)CC2)c(C)n1C
Second: CC(=O)c1ccc(N2CCN(S(=O)(=O)c3c(C(=O)N4CCCCC4)c(C)n(C)c3C)CC2)cc1
The “hERG current change (%, negative = inhibition) at 10uM” value of the first is lower: -55.7% for the first, -2.75% for the second.

First: Cc1[nH]c(C)c(S(=O)(=O)N2CCN(c3ccc(Cl)cc3)CC2)c1C(=O)N1CCCC1
Second: Cc1[nH]c(C)c(S(=O)(=O)N2CCN(c3cccc(Cl)c3)CC2)c1C(=O)N1CCCC1
The “hERG current change (%, negative = inhibition) at 10uM” value of the first is lower: -66.4% for the first, -6.94% for the second.

First: CCOc1ccc(OCC)c(NC(=O)C2CCN(c3ncccn3)CC2)c1
Second: CCOc1ccc(CN2CCN(Cc3cccn3-c3nccs3)CC2CCO)cc1 (centres unmarked)
The “hERG current change (%, negative = inhibition) at 10uM” value of the first is higher: -30% for the first, -76.1% for the second.

First: CCC(C)CCN1C(N(C)C)=NC[C@@H]1C (some centres unmarked)
Second: CC(C)CCN1CCN(Cc2cccn2-c2nccs2)CC1CCO (centres unmarked)
The “hERG current change (%, negative = inhibition) at 10uM” value of the first is higher: 15.3% for the first, -52.1% for the second.

First: O=C(NC1CCCCC1)C(c1ccco1)N(C(=O)c1csnn1)c1cccc(Cl)c1 (centres unmarked)
Second: CSc1ncccc1C(=O)OCC(=O)Nc1ccc2c(c1)CCC2
The “hERG current change (%, negative = inhibition) at 10uM” value of the first is lower: 4.93% for the first, 9.67% for the second.

Compared with `OCCC1CN(Cc2cccn2-c2nccs2)CCN1C1CCCCC1` (centres unmarked), `CC(C)N1CCN(Cc2cccn2-c2nccs2)CC1CCO` (centres unmarked) is higher in “hERG current change (%, negative = inhibition) at 10uM” value: -37.8% for the first, 10.2% for the second.

Compared with `OCCC1CN(Cc2cccn2-c2nccs2)CCN1CCc1ccccc1` (centres unmarked), `OCCC1CN(Cc2cccn2-c2nccs2)CCN1Cc1ccccc1` (centres unmarked) is higher in “hERG current change (%, negative = inhibition) at 10uM” value: -73.6% for the first, -69.3% for the second.

Going from `CC(C)=CCN1CCN(Cc2cccn2-c2nccs2)CC1CCO` (centres unmarked) to `Cc1ccc(CN2CCN(Cc3cccn3-c3nccs3)CC2CCO)cc1` (centres unmarked), the “hERG current change (%, negative = inhibition) at 10uM” value falls from -34.1% to -77.3%.

Compared with `Cc1c(S(=O)(=O)Nc2ccc3c(c2)OCCO3)c(=O)n(C)c(=O)n1C`, `CCOCCCNS(=O)(=O)c1cc2[nH]c3c(c2cc1C)C(=O)CC(C)(C)C3` is higher in “hERG current change (%, negative = inhibition) at 10uM” value: -10.7% for the first, -6.44% for the second.

Going from `O=C1/C(=C\c2ccc(Br)o2)Cc2ccccc21` to `CCn1nc(C)c(Br)c1-c1nc(-c2cccc(C)c2)no1`, the “hERG current change (%, negative = inhibition) at 10uM” value rises from 2.56% to 19.1%.

First: OCCC1CN(Cc2cccn2-c2nccs2)CCN1Cc1ccc(F)c(F)c1 (centres unmarked)
Second: CCc1nc(CN2CCN(Cc3ccc(F)c(F)c3)C(CCO)C2)c(C)[nH]1 (centres unmarked)
The “hERG current change (%, negative = inhibition) at 10uM” value of the first is lower: -80.7% for the first, 14.2% for the second.

Going from `CS(=O)(=O)N(CC(=O)N1CCCCC1)c1cccc(F)c1` to `CC(C)(C)C(=O)NC(NC(=O)C(C)(C)C)c1ccc([N+](=O)[O-])cc1`, the “hERG current change (%, negative = inhibition) at 10uM” value falls from 13% to 8.18%.

With `CC(C)[C@H](CN(N=O)[C@@H](Cc1ccccc1)CN(C)N=O)N(CCc1ccccc1)N=O.[Na+]` the “hERG current change (%, negative = inhibition) at 10uM” value was -0.676%.
